Data from PubChem BioAssay AID1508625 (Wald Lab, School of Medicine, Case Western Reserve …, 2021).

Assay: small molecules boosting NK-mediated OVCAR3 lysis – imaging, primary NK cells, calcein-AM imaging, primary screen (AID 1508625);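 note: compound given to NK cells 16 h before adding targets at 1.5 to 1 ratio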;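 for z-score: more negative robust z means stronger NK killing of tumor cells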
Settings: OVCAR3 lysis by primary NK cells, at 5 µM; z-score: measured here: robust Z-score, single-point normalisation

| SMILES | corrected activity, negative = more killing | z-score |
| --- | --- | --- |
| CCOC(=O)c1ccc(NC(=O)C(=O)N2CCCC2)cc1 | -5.89% | -2.55 |
| Cc1ccc(NC(=O)CSc2nnc(N3C(=O)c4ccccc4C3=O)s2)c(C)c1 | -5.41% | -1.68 |
| O=C1NN(c2cccc(Cl)c2)C(=O)C1=Cc1cc(Cl)ccc1O | -4.57% | -1.45 |
| Cc1ccc(NCc2cccnc2)cc1 | -1.25% | -0.529 |
| Cc1cc(C)cc(NS(=O)(=O)c2ccc3[nH]cc(C(=O)NCc4cccs4)c(=O)c3c2)c1 | -6.12% | -1.5 |
| Cc1ccc(N2CC(C(=O)Nc3cccc(C)n3)CC2=O)cc1 (centres undefined) | -3% | -1.13 |
| CCOc1ccc2cc(C3=NN(C(=O)CCC(=O)O)C(c4ccc(Br)cc4)C3)c(Cl)nc2c1 (centres undefined) | -2.89% | -1.55 |
| Cc1cccc(OCCn2c(=N)n(CC(N)=O)c3ccccc32)c1 | -6.66% | -1.99 |
| O=C1C2C3CC(C(Br)C3Br)C2C(=O)N1c1cccc2ccccc12 (centres undefined) | -3.98% | -1.41 |
| CN1C(=O)c2ccccc2Sc2ccc(C(=O)O)cc21 | -8.06% | -2.17 |
| COc1ccc(C(O)=C2C(=O)C(=O)N(c3ccccn3)C2c2ccc(C(C)C)cc2)cc1 (centres undefined) | -1.15% | -0.498 |
| Cc1cc(Br)c(O)c(C=NCCNC(=O)c2nonc2N)c1 | 0.42% | 0.173 |
| O=C(Nc1cc([N+](=O)[O-])ccc1Cl)c1cnc2n(c1=O)CCS2 | -1.04% | -0.332 |
| O=C(CCCn1c(=S)[nH]c2cc3c(cc2c1=O)OCO3)N1CCN(Cc2ccc3c(c2)OCO3)CC1 | -2.04% | -0.54 |
| O=C(Cn1ccc([N+](=O)[O-])n1)Nc1ccc(I)cc1 | -4.86% | -1.51 |
| COC(=O)c1ccc(COC(=O)c2ccc([N+](=O)[O-])c(C)c2)cc1 | -0.897% | -0.499 |
| CC(=O)Oc1ccc(-c2nc3ccc(OC(C)=O)cc3c(=O)o2)cc1 | -3.33% | -1.44 |
| CCN(CC)c1ccc(C=NS(=O)(=O)c2ccc(C)cc2)cc1 | -5.15% | -2.76 |
| O=C(COc1ccccc1Br)NN=Cc1ccccc1Br | -7.58% | -2.41 |
| Cc1ccc2oc(-c3ccc(NC(=O)c4cccc(F)c4)c(C)c3)nc2c1 | -9.28% | -3.29 |
| COC(=O)c1ccc(NC(=O)CN2CCN(CC#N)CC2)cc1 | -5.45% | -2.05 |

| SMILES | corrected activity, negative = more killing | z-score |
| --- | --- | --- |
| COc1ccccc1CN1CCN(C2CCN(Cc3ccccc3)CC2)CC1 | 0.136% | 0.0605 |
| COc1ccc(CNC(=O)CCN2C(=O)C3C4C=CC(CC4)C3C2=O)cc1 (centres undefined) | -5.25% | -1.67 |
| CC(=O)c1cccc(NC(=O)COc2ccccc2C)c1 | -1.74% | -0.9 |
| COc1ccccc1N1CCN(C(=O)c2cnn3c(C(F)(F)F)cc(-c4ccc(C)cc4)nc23)CC1 | -4.5% | -1.43 |
| CC(=O)CSc1nc(-c2cccs2)cc(C(F)(F)F)c1C#N | -1.56% | -0.485 |
| Cc1cc(-n2c(N)c(C(N)=O)sc2=S)ccc1Cl | -4.14% | -1.1 |
| COc1ccc(OC)c(NC(=O)C(N)=O)c1 | 1.08% | 0.459 |
| Cc1ccc(NC(=O)CSc2nc3c([nH]c4ccccc43)c(=O)n2-c2ccc(F)cc2)cc1 | -5.11% | -1.27 |
| CC(C)NC(=O)CC(=O)NN=C1CCCC1 | -6.06% | -2.58 |
| Cn1c(SCC(=O)c2ccccc2)nc2c([nH]c3ccccc32)c1=O | -5.65% | -1.41 |
| Cc1ccc(C(=O)O)c(C(=O)Nc2cccnc2)c1 | -0.349% | -0.143 |
| CCOc1ccc(C2C(N3C(=O)c4ccc([N+](=O)[O-])cc4C3=O)C(=O)N2c2ccc(Cl)cc2)cc1 (centres undefined) | 0.896% | 0.278 |
| COc1ccc(NC(=O)NCCc2ccncc2)cc1 | 0.111% | 0.0619 |
| CCC(=O)Nc1ccc(Cl)c(NC(=O)COc2ccc(Br)cc2)c1 | -0.00546% | -0.00304 |
| Cc1cc(C)cc(-n2cnc3cc(C(=O)NC4CCCCC4C)ccc32)c1 (centres undefined) | -2.86% | -0.771 |
| CN(C)c1ccc(C(=O)N2N=C(c3ccc(Cl)cc3)CC2(O)C(F)(F)F)cc1 (centres undefined) | -4.5% | -1.72 |
| O=C(Nc1cc2c(cc1C(=O)c1ccc(Br)cc1)OCCO2)c1ccc(Cl)cc1 | -4.2% | -1.3 |
| CCOc1ccc2nc(SCC(=O)Nc3ccccc3Oc3ccccc3)sc2c1 | -3.99% | -1.24 |
| CCOC(=O)c1ccc(N=c2oc3ccccc3cc2C(=O)Nc2ccccc2)cc1 | 2.85% | 1.01 |
| CC(C(=O)N1CCN(c2ccccc2)CC1)c1ccc([N+](=O)[O-])cc1 (centres undefined) | -3.44% | -1.91 |
| CCOc1ccc(C2C(N3C(=O)c4cccc([N+](=O)[O-])c4C3=O)C(=O)N2c2cc(Cl)ccc2C)cc1 (centres undefined) | -3.8% | -1.18 |
